Screens: PubChem, National Center for Advancing Translational Sciences (NCATS)
KCNH2 3.1 block: KCNH2 3.1 (human) potassium channel inhibition | activity change, % (tested at about 1.8 µM) | U2OS KCNH2 3.1, thallium flux FluxOr; stronger effect = lower value | 340,000 compounds, 0.95% hits | AID 720553;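 active = maximum activity change below -70%; inconclusive = maximum activity change from -70% to -50%; inactive = maximum activity change above -50%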;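 also: thallium influx rate constant from kinetic fluorescence after stimulation buffer; % is scaled to controls: 0 for no effect and ±100 for the full control effect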
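Measured as rate of thallium-driven FluxOr signal in transduced U2OS cells carrying the 3.1 channel, read kinetically for 2 min upon stimulation; values are rate constants scaled to DMSO control wells.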
TRPV1 PAM: enhances activation of the human vanilloid receptor TRPV1; potentiation, % at 8.33 µM; 320,000 compounds, 0.02% hits; TRPV1-expressing cells, Fluo-8 calcium influx, capsaicin EC20 potentiation; Q8NER1; AID 540277; in the data active = potentiation above about 80%; inconclusive = between about 30% and that limit; also: 0% is about no effect
Target sequence (Q8NER1 whole entry, looked up): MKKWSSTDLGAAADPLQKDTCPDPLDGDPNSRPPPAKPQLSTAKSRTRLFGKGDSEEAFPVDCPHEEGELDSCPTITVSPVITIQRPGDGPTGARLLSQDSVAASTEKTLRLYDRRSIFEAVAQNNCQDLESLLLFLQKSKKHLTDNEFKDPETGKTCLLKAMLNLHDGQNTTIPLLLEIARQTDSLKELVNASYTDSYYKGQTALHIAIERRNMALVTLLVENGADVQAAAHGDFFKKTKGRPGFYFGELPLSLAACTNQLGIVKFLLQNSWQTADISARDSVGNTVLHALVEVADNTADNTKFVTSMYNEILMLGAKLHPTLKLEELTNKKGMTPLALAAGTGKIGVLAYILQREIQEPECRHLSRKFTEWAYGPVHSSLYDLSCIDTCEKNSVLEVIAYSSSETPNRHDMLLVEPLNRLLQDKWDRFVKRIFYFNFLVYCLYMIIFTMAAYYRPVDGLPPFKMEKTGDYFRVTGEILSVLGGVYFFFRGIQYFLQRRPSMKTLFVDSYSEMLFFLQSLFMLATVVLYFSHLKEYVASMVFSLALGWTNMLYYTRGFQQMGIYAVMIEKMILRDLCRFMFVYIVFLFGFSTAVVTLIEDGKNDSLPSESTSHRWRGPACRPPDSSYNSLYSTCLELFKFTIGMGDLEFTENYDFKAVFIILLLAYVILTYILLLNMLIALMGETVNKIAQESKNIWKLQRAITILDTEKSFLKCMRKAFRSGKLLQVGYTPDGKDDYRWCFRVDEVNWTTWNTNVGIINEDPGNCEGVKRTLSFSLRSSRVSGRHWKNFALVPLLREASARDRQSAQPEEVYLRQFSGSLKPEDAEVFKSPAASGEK
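Cells expressing TRPV1 were dye-loaded with Fluo-8 and read kinetically: 10 s baseline, 3 min after compound (agonist portion), then 2 min after EC20 capsaicin (allosteric enhancer portion). Calcium-bound dye fluorescence at 480/520 nm.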
TRPV1 agonist: agonists of human vanilloid receptor 1 (TRPV1); activation, % at 8.33 µM; 320,000 compounds, 0.19% hits; TRPV1-expressing cells, Fluo-8 calcium influx, agonist mode; Q8NER1; in the data active = activation above about 80%; inconclusive = between about 30% and that limit; also: 0% is about no effect
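TRPV1-expressing cells were cultured overnight at 35.5C and loaded with Fluo-8 calcium dye for 40 to 90 min at room temperature. After a 10 s baseline, compound was added and calcium influx was read kinetically for 3 min (ex 480/em 520 nm).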
KCNH2 WT inh: blocks the wildtype human KCNH2 potassium channel. activity change, % at 1.84 µM. 340,000 compounds, 0.37% hits. AID 720551. U2OS, BacMam KCNH2, thallium flux FluxOr; stronger effect = lower value;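 active = maximum activity change below -70%; inconclusive = maximum activity change between -70% and -50%; inactive = maximum activity change above -50%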; also: % is scaled to controls: 0 for no effect and ±100 for the full control effect
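U2OS cells transduced with wild-type KCNH2 virus are loaded with FluxOr dye for 45 min, and thallium flux is measured in kinetic reads before and after stimulation buffer. Rate constants are normalized to DMSO controls.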
Numbers without * were called inactive; i = inactive; ? = inconclusive; . = not tested or not shown. Sampled rows, rich in hits. Any-hit rate of the full collection: about 1.2%.

SMILES	KCNH2 3.1 block	TRPV1 PAM	TRPV1 agonist	KCNH2 WT inh
CS(=O)(=O)N1CCN(c2ccccc2NC(=O)Cc2ccccc2)CC1	5	-1	3	5
COc1ccc(CN(C)CC(=O)Nc2ccc(N3CCOCC3)cc2)cc1OC	6	9	-8	14
O=C(Cc1cccc(NC(=O)C2CCCN(C(=O)CCc3ccccc3)C2)c1)Nc1ccc(C(=O)N2CCOCC2)cc1 (stereo not drawn)	?	.	.	-1
CCc1cc(-c2nnn(CCC3COCCO3)c2CC)ccc1-c1cn(Cc2ccccc2)nn1 (stereo not drawn)	-13	.	.	-15
O=C(CC12CC3CC(CC(C3)C1)C2)NC(=S)Nc1ccc(CN2CCOCC2)cc1	-77*	1	5	0
CCc1ccc(NC(=O)[C@H](NC(=O)[C@@H]2Cc3ccccc3CN2)c2ccccc2)cc1	14	?	2	-88*
CCN1C[C@@H]2[C@@H]3C(=O)N(C)C(=O)[C@@H]3[C@](C)(C1=O)N2C(=O)c1ccc(F)cc1	-4	.	.	2
C=CCn1c(SC(C)C(=O)Nc2ccc(F)c(F)c2F)nnc1C1CC1 (stereo not drawn)	-128*	6	2	-8
Fc1ccc(Nc2ncnc3sc4c(c23)CCC4)cc1	3	7	81*	-8
Cc1ccc(Nc2nc(C)nc3c2oc2ccccc23)cc1	-5	-11	88*	13
Nc1c(Br)cc2c([nH]c(=O)c3ccccc32)c1Br	0	.	.	9
O=[N+]([O-])c1ccc(COc2ccc(Br)cc2CN2CCOCC2)cc1	-90*	-7	9	12
C/C=C/C(=O)Nc1cccc(C2=NOC3(C2)C[C@@H](C(N)=O)N(C(=O)c2cc([N+](=O)[O-])cc([N+](=O)[O-])c2C)C3)c1 (stereo partly drawn)	-84*	26	-3	3
Cc1ccc(S(=O)(=O)Nc2ccc3c(c2)nc(CCN2CCCCC2)n3C)cc1	?	-1	1	22
O=C(NC1CCCc2ccccc21)c1cccc(F)c1 (stereo not drawn)	10	.	.	-13
Cc1ccc(NC(=O)c2ccc(NCCN)c([N+](=O)[O-])c2)cc1	-3	2	6	9
COc1ccc(C(=O)NCCc2cc3ccc(C)c(C)c3[nH]c2=O)cc1OC	-111*	-9	0	-11
CCCCc1ccc(/C(C)=N/Nc2cc(N3CCOCC3)nc(C)n2)cc1	-82*	13	-2	8
COCCn1nnnc1C(c1ccc(C)cc1)N1CCN(Cc2ccc3c(c2)OCO3)CC1 (stereo not drawn)	-24	0	0	-16
CCOC(=O)C1CCN(C(=O)c2ccc3c(=O)n4nc(Nc5ccccc5OC)sc4nc3c2)CC1	-75*	.	.	-3
CCOC(=O)c1c(NC(=O)c2nn(CC)cc2Br)sc(C)c1C	-72*	-6	12	6
CCOc1ccc(S(=O)(=O)Nc2c(C)n(C)n(-c3ccccc3)c2=O)cc1	17	-5	0	-197*
O=C(CCc1nnc(CCCc2ccccc2)o1)NCCc1ccccc1	4	-8	-1	6
Cc1ccc(OCC(=O)N2CCN(C(=O)Cc3ccccc3)CC2)cc1	14	-15	14	6
Nc1ncnc2c(C3OC(CO)C(O)C3O)c[nH]c12 (stereo not drawn)	3	.	.	14
SMILES	KCNH2 3.1 block	TRPV1 PAM	TRPV1 agonist	KCNH2 WT inh
CC1CCCCN1C(=O)c1ccc(NC(=O)c2ccccc2Cl)cc1 (stereo not drawn)	?	5	0	-202*
O=C(c1cc(-c2ccc(Cl)c(Cl)c2)on1)N1CCOCC1	9	4	80*	-4
O=C(c1cc(-c2ccc(Cl)cc2Cl)on1)N1CCOCC1	-37	-1	83*	11
OCC1(CCc2ccccc2)CCN(C/C=C/c2ccccc2)CC1	-107*	1	1	-135*
S=c1nc(COc2ccccc2)[nH]c2ccccc12	-20	10	1	-91*
COc1ccc(-c2cc(C(=O)Nc3cc(Cl)ccc3OC)no2)cc1	-9	-5	0	-9
CS(=O)(=O)N1CCn2c1nc1ccccc12	21	-1	-4	-9
Nc1ccn([C@@H]2O[C@H](CNCc3ccc(Oc4cc(-n5cccn5)ncn4)cc3)[C@@H](O)[C@H]2O)c(=O)n1	2	.	.	-33
COc1cccc(/C=N/NC(=O)c2nnn(-c3nonc3N)c2CN(C)C2CCCCC2)c1	-17	.	.	15
CC(C)c1ccc(OCC(=O)Nc2ccncc2)cc1	-4	-14	95*	-6
O=C(Nc1ccc(Cl)c(S(=O)(=O)N2CCOCC2)c1)c1ccncc1	4	.	.	-4
O=C(NN=C1CCCC1)c1ccn[nH]1	-200*	-4	5	-136*
CCn1c(=O)cc(OCC(=O)NCCCN2CCC(C)CC2)c2ccccc21	-77*	-17	-1	-23
CCn1c(=O)c2[nH]c(SC)nc2n(CC)c1=O	11	.	.	-24
O=C(c1ccc(Cl)cc1)N1CCN(c2ccnc3cc(Cl)ccc23)CC1	-87*	-15	?	-10
CC(Cc1ccc(Cl)cc1)N1CCC(n2nccc2NC(=O)C2CCCC2)CC1 (stereo not drawn)	-101*	-6	0	-21
Cc1ccc(S(=O)(=O)N(C)c2ccc3ccccc3c2)cc1	-148*	-5	4	-4
Cc1ccc(S(=O)(=O)N2CCN(C(=O)C3CCN(c4ncnc5sc(C)c(C)c45)CC3)CC2)c(C)c1	-5	.	.	1
CCc1nc(SCc2cc(=O)[nH]c3ccccc23)c2c(C)c(C)sc2n1	10	.	.	3
CCCCC(CC)CNC(=O)c1ccc2c(=O)n(CCOC)c(=O)[nH]c2c1 (stereo not drawn)	.	7	2	.
Cc1c(NC(=O)COc2cccc3c2OC(C)(C)C3)c(=O)n(-c2ccccc2)n1C	-107*	10	-2	-1
Cc1ccc(NC(=O)CN(C)C(=O)Cc2c[nH]c3ccccc23)cc1	26	.	.	-1
Cc1nn(-c2ccccc2)c(C)c1C(=O)OC(C)C(=O)NC1CCCCC1 (stereo not drawn)	10	.	.	-2
Oc1ccc(Nc2ccc3ccccc3c2)cc1	5	.	.	2
O=C(CCN1CCN(C/C=C/c2ccccc2)CC1)Nc1ccc(Cl)cc1	-99*	-7	16	-38
O=C(N/N=C/c1ccccc1)C(=O)N/N=C/c1ccccc1	-4	3	-1	2
O=S(=O)(c1ccc(Cl)nc1)N1CCc2ccccc21	-22	7	-12	-111*
Cc1ccc(N(Cc2ccccc2)C(=O)c2cccc(S(=O)(=O)N3CCN(C)CC3)c2)cc1	-5	-4	4	25
CCOc1ccc(CN2CCN(Cc3cccc4c3OCO4)CC2CCO)cc1 (stereo not drawn)	-23	4	1	-1
